Source: PubChem (National Center for Advancing Translational Sciences (NCATS))
KB-3-1 tox: KB-3-1 parental cell cytotoxicity; KB-3-1 viability, CellTiter-Glo ATP luminescence, 72 h; Potency, µM (doses to about 46.1 µM), actives largely listed as cytotoxic; hit rate 1.4% among 400,000; AID 1347075; also: % is scaled to controls: 0 for no effect and ±100 for the full control effect; nearly all actives have a fitted effect of over 60% in size
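72 h, 37 °C compound treatment of KB-3-1 parental cells; CellTiter-Glo added, 10 min, luminescence read. Data corrected against DMSO-only plates and normalized before curve fitting.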
MCF10A rereplic: inducers of DNA re-replication in MCF 10A breast cells; Potency, µM (titrated, usually from 46.1 µM), for inactives: top-dose activity, positive = re-replication, most hits filed as activators; MCF 10A DNA re-replication, Hoechst nuclear intensity, 48 h; hit rate 2.9% among 350,000; also: % of control where 0% means no effect; nearly all actives have a fitted effect of over 50% in size
KB-V1 MDR tox: kills drug-selected multidrug resistant KB-V1 cells; Potency, µM (top dose mostly 46.1 µM), usual class: cytotoxic; hit rate 3.4% among 400,000; AID 1347076; KB-V1 MDR cells viability, CellTiter-Glo, 72 h; also: % is scaled to controls: 0 for no effect and ±100 for the full control effect; nearly all actives have a fitted effect of over 60% in size
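Drug-selected KB-V1 cells, grown in DMEM lacking phenol red with 10% FBS, receive compound titrations; after three days at 37 degrees C, surviving cell ATP is quantified by CellTiter-Glo luminescence and responses normalized and curve-fitted.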
ELG1 DNA repair: inhibitors of ELG1-dependent DNA repair in HEK293T cells; AID 504467; Potency, µM (titrated, usually from 46.1 µM), for inactives: at the top dose activity change, negative = inhibition, hits mostly inhibitors; HEK293T ELG1-luciferase reporter, luminescence, 16 h; DNA damage induced by 5-fluorouridine; hit rate 2.3% among 330,000; also: % is scaled to controls: 0 for no effect and ±100 for the full control effect; nearly all actives have a fitted effect of over 55% in size
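Cells (2,000 per well) received 5-fluorouridine plus test compound or DMSO and were incubated 16 hr at 37 °C, 5% CO2. Luciferase activity was read by luminescence 30 min after ONE-Glo addition; signal suppression marked inhibition of damage-induced ELG1 function.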
SW480 rerep: DNA re-replication induction in SW480 cells; SW480 DNA re-replication, Hoechst DNA content imaging, 48 h; Potency, µM (titrated, usually from 46.1 µM), for the others: at the top dose re-replication activation, actives largely listed as activators; hit rate 1.8% among 340,000; AID 624297; also: % of control where 0% means no effect; nearly all actives have a fitted effect of over 55% in size
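First, 250 cells per well were seeded. Next, compound or vehicle (23 nL) was pinned in, plates sat 48 hr at 37 C. Finally Hoechst was added for 40 min before fluorescence scanning.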
* = called active by the depositor; [ ] = another dose, or the depositor's remark. A selection: hits, their analogues and other compounds. The true share with any hit is near 8.2%. Calls follow the shape of the dose curve; as a rule, active = well fitted curve in the direction sought with a large enough effect; inconclusive = small, poorly fitted or top-dose-only effect, or another doubt; inactive = no such curve, though single readings can be large; an effect the other way counts as inactive or inconclusive. Potency is read from the fitted curve at half-maximal effect.

What do the screens show for `CCN(CC)S(=O)(=O)c1cccc(-c2nnc(SCC(=O)c3cc(C)n(C)c3C)o2)c1`?
KB-3-1 tox: inactive; MCF10A rereplic: 18%; KB-V1 MDR tox: inconclusive; ELG1 DNA repair: inconclusive; SW480 rerep: 12%

What do the screens show for `CC1Cc2ccccc2N1C(=O)CSc1nnc(Cn2nnc3ccccc32)n1C` (centres undefined)?
KB-3-1 tox: inactive; MCF10A rereplic: 4%; KB-V1 MDR tox: 18µM*; ELG1 DNA repair: -16%; SW480 rerep: -2%

Results for O=C(O)Cn1nncc1-c1ccc(C(F)(F)F)cc1 ?
KB-3-1 tox: inactive; KB-V1 MDR tox: inactive

Results for COc1ccc2sc(-c3ccc(N(C)C)cc3)c(C#Cc3cncn3C)c2c1 ?
KB-3-1 tox: 10µM*; MCF10A rereplic: inconclusive; KB-V1 MDR tox: inconclusive; ELG1 DNA repair: -11%; SW480 rerep: 1.3µM*

What do the screens show for `O=C(c1ccco1)N1CCN(c2nc(C3CC3)nc3sc4c(c23)CCCC4)CC1`?
KB-3-1 tox: inactive; MCF10A rereplic: -5%; KB-V1 MDR tox: 21µM*; ELG1 DNA repair: inconclusive; SW480 rerep: -2%

Results for Cc1c(NN=C(C#N)C#N)c(=O)n(-c2ccccc2)n1C ?
KB-3-1 tox: inactive; MCF10A rereplic: -3%; KB-V1 MDR tox: inactive; ELG1 DNA repair: 5.8µM*; SW480 rerep: -7%

How did COc1cccc(/C=C/c2nc(S(=O)(=O)c3ccccc3)c(N(C)C)o2)c1 do in these assays?
KB-3-1 tox: inactive; MCF10A rereplic: 12µM*; KB-V1 MDR tox: inactive; ELG1 DNA repair: -28%; SW480 rerep: inconclusive

How did Cc1ccc(-c2nnn(CC(=O)N(c3ccccc3)C(C(=O)NCC3CCCO3)c3ccc(F)cc3)n2)o1 (centres undefined) do in these assays?
KB-3-1 tox: inactive; MCF10A rereplic: -18%; KB-V1 MDR tox: inactive; ELG1 DNA repair: 1%; SW480 rerep: 1%

How did COc1ccc(NC(=O)COc2ccccc2C(=O)Nc2ccccc2)cc1 do in these assays?
KB-3-1 tox: inactive; KB-V1 MDR tox: inactive

What do the screens show for `C=CCS(=O)(=O)c1nc2ccccc2s1`?
KB-3-1 tox: inconclusive; MCF10A rereplic: 7.3µM*; KB-V1 MDR tox: 23µM*; ELG1 DNA repair: inconclusive; SW480 rerep: inconclusive

How did C[C@H](CO)N1C[C@H](C)[C@@H](CN(C)Cc2ccncc2)Oc2c(NC(=O)Cc3ccccc3)cccc2C1=O do in these assays?
KB-3-1 tox: 16µM*; MCF10A rereplic: 1%; KB-V1 MDR tox: inactive; ELG1 DNA repair: -12%; SW480 rerep: inconclusive

What do the screens show for `CCN(C(=O)COC(=O)c1c2c(nc3ccccc13)/C(=C/c1ccccc1)CC(C)C2)C1CCS(=O)(=O)C1` (centres undefined)?
KB-3-1 tox: inconclusive; MCF10A rereplic: inconclusive; KB-V1 MDR tox: inconclusive; ELG1 DNA repair: 6.5µM*; SW480 rerep: 7.3µM*

What do the screens show for `CN(C)/C=C1\Oc2ccc3ccccc3c2C1=O`?
KB-3-1 tox: inactive; MCF10A rereplic: 3%; KB-V1 MDR tox: inconclusive; ELG1 DNA repair: inconclusive; SW480 rerep: 3%

Results for CCOC(=O)C1NN=C(C(=O)c2ccccc2)C1c1ccccc1 (centres undefined) ?
KB-3-1 tox: inactive; MCF10A rereplic: 10%; KB-V1 MDR tox: 21µM*; ELG1 DNA repair: -12%; SW480 rerep: 0%

Results for COc1cc(/C=C(\C#N)C(=O)c2c(C)[nH]c3ccccc23)cc(OC)c1OC ?
KB-3-1 tox: inconclusive; MCF10A rereplic: 0%; KB-V1 MDR tox: inactive; ELG1 DNA repair: inconclusive; SW480 rerep: -3%

How did O=C(C1=C[C@H](c2ccc3c(c2)OCO3)C[C@H](OCc2ccc(CO)cc2)O1)N1CCN(Cc2ccc3c(c2)OCO3)CC1 do in these assays?
KB-3-1 tox: inconclusive; MCF10A rereplic: 7%; KB-V1 MDR tox: inactive; ELG1 DNA repair: 16µM*; SW480 rerep: -15%

How did CC(=O)ON=C1C=CC(=C(C#N)c2ccccc2)C=C1 do in these assays?
KB-3-1 tox: 3.7µM*; KB-V1 MDR tox: 7.3µM*

Results for COc1ccc(-c2nc(NC(=O)c3ccc(OCC(=O)Nc4ccc(F)cc4)c(OC)c3)sc2C)cc1 ?
KB-3-1 tox: inactive; MCF10A rereplic: 21µM*; KB-V1 MDR tox: inactive; ELG1 DNA repair: inconclusive; SW480 rerep: 21%

What do the screens show for `Cc1ccccc1OCCNc1ccc(C(F)(F)F)cc1[N+](=O)[O-]`?
KB-3-1 tox: 16µM*; MCF10A rereplic: 17%; KB-V1 MDR tox: inconclusive; ELG1 DNA repair: 23%; SW480 rerep: -11%

Results for COc1cccc(NC(=O)C2(C)CCN2Cc2cccc(OC)c2F)c1 (centres undefined) ?
KB-3-1 tox: inactive; KB-V1 MDR tox: inactive

How did NC1CCc2ccc([N+](=O)[O-])cc21 (centres undefined) do in these assays?
KB-3-1 tox: inactive; KB-V1 MDR tox: inactive

What do the screens show for `O=c1ccc(/C=C/c2ccccc2)nn1Cc1ccc(F)cc1`?
KB-3-1 tox: inactive; MCF10A rereplic: inconclusive; KB-V1 MDR tox: inactive; ELG1 DNA repair: -25%; SW480 rerep: 3%

Results for Cc1cc(C)cc(N2C(=O)CC(c3ccc(C(F)(F)F)cc3)C3=C2COC3=O)c1 (centres undefined) ?
KB-3-1 tox: inactive; KB-V1 MDR tox: inactive

How did CC(C)CCn1c(O)c(N=NC(=O)c2ccco2)c2ccccc21 do in these assays?
KB-3-1 tox: inactive; MCF10A rereplic: 15%; KB-V1 MDR tox: 13µM*; ELG1 DNA repair: inconclusive; SW480 rerep: -5%

How did N/C(=N\OC(=O)COc1ccc(Cl)cc1)c1cccnc1 do in these assays?
KB-3-1 tox: inactive; MCF10A rereplic: -2%; KB-V1 MDR tox: inconclusive; ELG1 DNA repair: inconclusive; SW480 rerep: -5%

How did COc1ccc(-c2onc(C)c2-c2cscn2)c(O)c1 do in these assays?
KB-3-1 tox: inactive; MCF10A rereplic: 18%; KB-V1 MDR tox: inactive; ELG1 DNA repair: -17%; SW480 rerep: 0%

Results for CCCCc1nc(NCC2CCCO2)c(C#N)c2c1COC(C)(C)C2 (centres undefined) ?
KB-3-1 tox: inconclusive; MCF10A rereplic: inconclusive; KB-V1 MDR tox: inconclusive; ELG1 DNA repair: 7.3µM*; SW480 rerep: 1%

What do the screens show for `Cc1nn(-c2ccccc2)c(Cl)c1CN(C(=O)CCl)c1ccc(Cl)cc1`?
KB-3-1 tox: inconclusive; MCF10A rereplic: inconclusive; KB-V1 MDR tox: 21µM*; ELG1 DNA repair: inconclusive; SW480 rerep: 3.3µM*

How did COc1ccc(CCc2cc(OC)cc(=O)o2)cc1 do in these assays?
KB-3-1 tox: inactive; MCF10A rereplic: -1%; KB-V1 MDR tox: inactive; ELG1 DNA repair: 10%; SW480 rerep: -5%

Results for CCOC(=O)c1cccc(NC(=O)CCS(=O)(=O)c2ccc3c(c2)CCN3C(=O)CC)c1 ?
KB-3-1 tox: inactive; KB-V1 MDR tox: inactive

What do the screens show for `O=C(/C=C/c1ccccc1)NC(=O)c1ccccc1O`?
KB-3-1 tox: inactive; MCF10A rereplic: 12%; KB-V1 MDR tox: inactive; ELG1 DNA repair: inconclusive; SW480 rerep: 3%
